This note sets out measurements from PMC7862700, “An all-to-all approach to the identification of sequence-specific readers for epigenetic DNA modifications on cytosine”.

Test in all cases: DAPPL (digital affinity profiling via proximity ligation, sequencing); 10 mM Tris-HCl pH 7.5, 50 mM NaCl, 1 mM DTT, 4% glycerol, room temperature, 30 min; GST-TFs on glutathione beads, 16-mer random dsDNA library, 0.1% formaldehyde crosslink after washing; high values mean tight binding
For assay [1], the target named is T1, FEV (Homo sapiens, UniProt Q99581 1-238).
T1 sequence: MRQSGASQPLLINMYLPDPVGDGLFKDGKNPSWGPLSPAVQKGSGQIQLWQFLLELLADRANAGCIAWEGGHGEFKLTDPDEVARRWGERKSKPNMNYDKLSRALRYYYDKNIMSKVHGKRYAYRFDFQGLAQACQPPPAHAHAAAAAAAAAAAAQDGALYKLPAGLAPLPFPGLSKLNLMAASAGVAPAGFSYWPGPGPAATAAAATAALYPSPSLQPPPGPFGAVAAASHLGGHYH
The note with it: protein: recombinant; tags: N-terminal GST; dsDNA, one strand shown. The gist of the method: (§1)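 Binding signal is defined as a hexamer's read frequency for one factor over its frequency for the tag-only sample. To obtain reads, GST-fused human transcription factors were expressed in yeast, captured on glutathione beads, barcoded with DNA and pooled with that sample. Pools met 200 nmole of a 16-mer random double-stranded DNA library in Tris/NaCl/DTT/glycerol buffer for 30 min at room temperature before washing, 0.1% formaldehyde crosslinking, proximity ligation (BsaI/T4 ligase, 1 h, 37 °C), PCR and Illumina NextSeq500 sequencing.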

Assay [2] concerns the target ETV5 (Homo sapiens, UniProt P41161 1-510). The note with it: protein: recombinant; tags: N-terminal GST; dsDNA, one strand shown. The method in brief: as §1
Assay [3] has as its target HSF1 (Homo sapiens, UniProt Q00613 1-529). Particulars: protein: recombinant; tags: N-terminal GST; chain copies: 3; dsDNA, one strand shown. The method in brief: as §1
For assay [4], the target named is T2, SPIC (Homo sapiens, UniProt Q8N5J4 1-248).
T2 sequence: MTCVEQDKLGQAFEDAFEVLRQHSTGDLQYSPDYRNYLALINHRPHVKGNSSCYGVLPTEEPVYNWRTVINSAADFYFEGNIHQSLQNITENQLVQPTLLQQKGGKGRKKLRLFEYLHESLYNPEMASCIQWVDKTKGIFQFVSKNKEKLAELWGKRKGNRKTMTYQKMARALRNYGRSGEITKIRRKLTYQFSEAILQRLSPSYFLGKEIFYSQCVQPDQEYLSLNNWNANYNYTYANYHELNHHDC
Particulars: protein: recombinant; tags: N-terminal GST; dsDNA, one strand shown. The method in brief:
as §1

For assay [5], the target named is ELF4 (Homo sapiens, UniProt Q99607 1-663). Particulars: protein: recombinant; tags: N-terminal GST; dsDNA, one strand shown. The method in brief:
as §1

The target in assay [6] is T3, ELK4 (Homo sapiens, UniProt P28324-2 1-405).
T3 sequence: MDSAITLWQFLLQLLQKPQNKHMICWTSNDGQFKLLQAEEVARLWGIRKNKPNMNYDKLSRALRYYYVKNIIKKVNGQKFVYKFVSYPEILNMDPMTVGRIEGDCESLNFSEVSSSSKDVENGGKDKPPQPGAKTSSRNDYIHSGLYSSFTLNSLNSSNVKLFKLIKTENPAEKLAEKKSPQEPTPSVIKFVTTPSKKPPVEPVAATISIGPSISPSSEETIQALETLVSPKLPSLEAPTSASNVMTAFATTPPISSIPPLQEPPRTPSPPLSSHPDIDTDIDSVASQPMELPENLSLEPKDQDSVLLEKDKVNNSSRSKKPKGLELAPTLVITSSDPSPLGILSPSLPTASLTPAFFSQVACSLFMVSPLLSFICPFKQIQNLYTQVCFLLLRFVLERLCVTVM
Particulars: protein: recombinant; tags: N-terminal GST; dsDNA, one strand shown. The gist of the method: as §1

Assay [7] deals with T4, ETV2 (Homo sapiens, UniProt O00321 1-342).
T4 sequence: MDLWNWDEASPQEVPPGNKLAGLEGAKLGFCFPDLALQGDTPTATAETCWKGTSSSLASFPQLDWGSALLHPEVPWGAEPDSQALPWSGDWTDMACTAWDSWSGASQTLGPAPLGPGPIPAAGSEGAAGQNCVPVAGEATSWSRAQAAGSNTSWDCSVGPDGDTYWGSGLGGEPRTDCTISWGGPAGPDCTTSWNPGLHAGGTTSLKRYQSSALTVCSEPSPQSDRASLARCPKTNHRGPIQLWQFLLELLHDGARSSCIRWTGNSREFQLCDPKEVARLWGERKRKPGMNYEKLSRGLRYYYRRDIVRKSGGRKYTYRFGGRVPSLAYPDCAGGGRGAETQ
The note with it: protein: recombinant; tags: N-terminal GST; dsDNA, one strand shown. The method in brief:
as §1

Assay [8] concerns the target T5, ELF3 (Homo sapiens, UniProt P78545 1-371).
T5 sequence: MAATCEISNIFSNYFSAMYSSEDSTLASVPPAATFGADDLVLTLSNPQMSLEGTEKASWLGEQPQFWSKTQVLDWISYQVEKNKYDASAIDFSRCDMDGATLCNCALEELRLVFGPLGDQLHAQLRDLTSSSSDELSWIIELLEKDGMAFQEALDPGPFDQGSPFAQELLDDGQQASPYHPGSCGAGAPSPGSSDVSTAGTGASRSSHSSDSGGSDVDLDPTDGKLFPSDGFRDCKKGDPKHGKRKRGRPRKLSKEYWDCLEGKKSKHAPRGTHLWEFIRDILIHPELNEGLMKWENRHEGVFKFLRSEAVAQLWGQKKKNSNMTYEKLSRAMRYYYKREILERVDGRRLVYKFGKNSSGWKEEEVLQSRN
Particulars: protein: recombinant; tags: N-terminal GST; dsDNA, one strand shown. The method in brief:
as §1

In assay [9] the target is CRX (Homo sapiens, UniProt O43186 1-299). Particulars: protein: recombinant; tags: N-terminal GST; dsDNA, one strand shown. The method in brief:
as §1

In assay [10] the target is ETV1 (Homo sapiens, UniProt P50549 1-477). Particulars: protein: recombinant; tags: N-terminal GST; dsDNA, one strand shown. The method in brief:
as §1

For assay [11], the target named is T6, ERF (Homo sapiens, UniProt P50548 1-548).
T6 sequence: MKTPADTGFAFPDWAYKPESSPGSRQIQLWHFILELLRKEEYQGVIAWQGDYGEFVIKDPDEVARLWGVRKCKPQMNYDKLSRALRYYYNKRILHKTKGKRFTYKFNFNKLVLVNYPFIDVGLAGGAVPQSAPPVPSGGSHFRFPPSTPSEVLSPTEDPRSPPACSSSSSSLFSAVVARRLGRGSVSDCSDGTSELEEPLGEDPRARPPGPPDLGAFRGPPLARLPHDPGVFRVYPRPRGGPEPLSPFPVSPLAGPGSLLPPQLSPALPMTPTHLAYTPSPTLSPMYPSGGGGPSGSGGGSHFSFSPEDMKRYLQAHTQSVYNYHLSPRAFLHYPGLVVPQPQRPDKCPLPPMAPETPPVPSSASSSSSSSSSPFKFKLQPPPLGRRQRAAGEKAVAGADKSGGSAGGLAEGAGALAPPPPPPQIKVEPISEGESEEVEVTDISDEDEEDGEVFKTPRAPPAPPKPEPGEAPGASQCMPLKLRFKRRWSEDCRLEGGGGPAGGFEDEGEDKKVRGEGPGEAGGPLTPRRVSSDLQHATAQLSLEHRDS
Particulars: protein: recombinant; tags: N-terminal GST; dsDNA, one strand shown. The method in brief: as §1

The target in assay [12] is T7, ETV3L (Homo sapiens, UniProt Q6ZN32 1-361).
T7 sequence: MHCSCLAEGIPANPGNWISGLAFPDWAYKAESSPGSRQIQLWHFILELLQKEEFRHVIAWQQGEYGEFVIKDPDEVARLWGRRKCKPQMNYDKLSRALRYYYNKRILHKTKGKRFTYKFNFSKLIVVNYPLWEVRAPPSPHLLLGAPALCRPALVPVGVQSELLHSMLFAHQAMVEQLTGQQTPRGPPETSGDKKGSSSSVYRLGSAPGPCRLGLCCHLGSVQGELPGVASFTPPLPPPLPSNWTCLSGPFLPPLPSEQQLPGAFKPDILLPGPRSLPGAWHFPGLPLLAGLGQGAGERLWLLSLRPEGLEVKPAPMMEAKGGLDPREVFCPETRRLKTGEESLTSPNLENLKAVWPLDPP
Particulars: protein: recombinant; tags: N-terminal GST; dsDNA, one strand shown. The gist of the method: as §1

Assay [13] deals with T8, ETS2 (Homo sapiens, UniProt P15036 1-469).
T8 sequence: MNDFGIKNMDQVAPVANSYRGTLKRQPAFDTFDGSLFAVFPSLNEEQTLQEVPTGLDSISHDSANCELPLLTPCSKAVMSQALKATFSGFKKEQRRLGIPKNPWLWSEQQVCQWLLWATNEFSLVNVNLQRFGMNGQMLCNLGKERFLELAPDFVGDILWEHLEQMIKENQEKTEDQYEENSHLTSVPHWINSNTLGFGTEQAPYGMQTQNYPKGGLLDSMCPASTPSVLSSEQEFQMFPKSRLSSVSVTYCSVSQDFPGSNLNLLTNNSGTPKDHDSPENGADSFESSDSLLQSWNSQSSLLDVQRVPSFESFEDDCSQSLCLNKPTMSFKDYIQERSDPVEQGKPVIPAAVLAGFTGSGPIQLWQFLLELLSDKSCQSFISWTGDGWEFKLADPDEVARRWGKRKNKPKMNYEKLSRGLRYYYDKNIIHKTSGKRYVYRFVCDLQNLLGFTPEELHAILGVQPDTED
The note with it: protein: recombinant; tags: N-terminal GST; dsDNA, one strand shown. The method in brief: as §1

Assay [14] addresses T9, SPDEF (Homo sapiens, UniProt O95238 1-335).
T9 sequence: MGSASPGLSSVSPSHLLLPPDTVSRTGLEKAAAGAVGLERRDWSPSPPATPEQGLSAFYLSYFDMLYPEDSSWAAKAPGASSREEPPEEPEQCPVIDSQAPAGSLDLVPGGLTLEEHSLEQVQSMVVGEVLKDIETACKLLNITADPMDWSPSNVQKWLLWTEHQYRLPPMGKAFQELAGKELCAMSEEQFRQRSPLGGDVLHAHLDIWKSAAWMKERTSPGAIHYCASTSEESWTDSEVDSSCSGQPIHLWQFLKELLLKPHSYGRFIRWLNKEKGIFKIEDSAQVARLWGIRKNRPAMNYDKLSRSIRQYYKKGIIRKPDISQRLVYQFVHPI
Particulars: protein: recombinant; tags: N-terminal GST; dsDNA, one strand shown. The method in brief: as §1

In assay [15] the target is T10, ETV7 (Homo sapiens, UniProt Q9Y603 1-341).
T10 sequence: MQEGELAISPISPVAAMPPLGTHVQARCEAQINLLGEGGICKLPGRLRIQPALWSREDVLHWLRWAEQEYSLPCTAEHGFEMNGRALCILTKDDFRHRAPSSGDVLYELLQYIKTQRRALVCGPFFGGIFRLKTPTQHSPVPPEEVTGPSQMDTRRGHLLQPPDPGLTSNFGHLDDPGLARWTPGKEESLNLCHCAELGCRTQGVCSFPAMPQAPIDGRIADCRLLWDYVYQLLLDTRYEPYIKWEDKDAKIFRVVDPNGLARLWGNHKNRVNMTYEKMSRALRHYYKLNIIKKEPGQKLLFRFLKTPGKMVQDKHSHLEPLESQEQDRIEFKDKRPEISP
Particulars: protein: recombinant; tags: N-terminal GST; dsDNA, one strand shown. The method in brief: as §1

Assay [16] has as its target T11, ELF5 (Homo sapiens, UniProt Q9UKW6-2 1-255).
T11 sequence: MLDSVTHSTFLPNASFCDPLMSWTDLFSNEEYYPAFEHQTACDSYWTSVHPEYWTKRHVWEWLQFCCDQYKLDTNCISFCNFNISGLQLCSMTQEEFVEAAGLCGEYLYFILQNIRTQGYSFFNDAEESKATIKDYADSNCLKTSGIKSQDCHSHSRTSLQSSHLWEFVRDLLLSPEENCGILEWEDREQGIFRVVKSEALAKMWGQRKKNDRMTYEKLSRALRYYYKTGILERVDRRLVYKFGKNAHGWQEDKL
Particulars: protein: recombinant; tags: N-terminal GST; dsDNA, one strand shown. The method in brief: as §1

Assay [17] concerns the target T12, ETV3 (Homo sapiens, UniProt P41162-2 1-143).
T12 sequence: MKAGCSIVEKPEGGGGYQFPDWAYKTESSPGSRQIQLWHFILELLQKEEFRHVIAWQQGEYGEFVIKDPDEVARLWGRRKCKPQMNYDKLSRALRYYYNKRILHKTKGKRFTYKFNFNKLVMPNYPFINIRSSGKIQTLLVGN
Particulars: protein: recombinant; tags: N-terminal GST; dsDNA, one strand shown. The gist of the method: as §1

Assay [18] concerns the target ETV6 (Homo sapiens, UniProt P41212 1-452). The note with it: protein: recombinant; tags: N-terminal GST; dsDNA, one strand shown. The method in brief:
as §1

Sequence of HSF1 (Q00613 whole entry): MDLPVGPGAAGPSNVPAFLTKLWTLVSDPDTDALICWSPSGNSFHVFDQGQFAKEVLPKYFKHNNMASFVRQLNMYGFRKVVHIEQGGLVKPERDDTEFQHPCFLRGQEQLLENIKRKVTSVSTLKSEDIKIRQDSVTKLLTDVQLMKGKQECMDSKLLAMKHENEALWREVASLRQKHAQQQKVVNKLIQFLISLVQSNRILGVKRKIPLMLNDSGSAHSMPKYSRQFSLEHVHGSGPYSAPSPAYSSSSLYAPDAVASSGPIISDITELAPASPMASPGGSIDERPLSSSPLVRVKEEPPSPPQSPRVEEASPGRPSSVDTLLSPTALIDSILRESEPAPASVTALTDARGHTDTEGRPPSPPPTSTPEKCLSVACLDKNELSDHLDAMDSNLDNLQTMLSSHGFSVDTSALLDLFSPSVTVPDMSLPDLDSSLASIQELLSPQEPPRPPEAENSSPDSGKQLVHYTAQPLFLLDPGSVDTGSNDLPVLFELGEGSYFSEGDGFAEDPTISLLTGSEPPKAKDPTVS
Sequence of ETV6 (P41212 whole entry): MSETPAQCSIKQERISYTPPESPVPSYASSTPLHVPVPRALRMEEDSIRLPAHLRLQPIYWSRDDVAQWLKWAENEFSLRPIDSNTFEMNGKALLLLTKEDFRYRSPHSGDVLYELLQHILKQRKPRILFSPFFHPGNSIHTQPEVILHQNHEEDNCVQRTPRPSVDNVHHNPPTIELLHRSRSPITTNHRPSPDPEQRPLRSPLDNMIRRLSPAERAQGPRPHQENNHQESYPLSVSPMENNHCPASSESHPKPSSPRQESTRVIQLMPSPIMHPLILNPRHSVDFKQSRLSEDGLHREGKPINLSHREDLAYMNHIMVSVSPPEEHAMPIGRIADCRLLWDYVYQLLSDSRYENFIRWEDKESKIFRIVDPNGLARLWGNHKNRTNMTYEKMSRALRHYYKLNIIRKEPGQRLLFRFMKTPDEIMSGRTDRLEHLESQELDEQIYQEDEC
Sequence of ELF4 (Q99607 whole entry): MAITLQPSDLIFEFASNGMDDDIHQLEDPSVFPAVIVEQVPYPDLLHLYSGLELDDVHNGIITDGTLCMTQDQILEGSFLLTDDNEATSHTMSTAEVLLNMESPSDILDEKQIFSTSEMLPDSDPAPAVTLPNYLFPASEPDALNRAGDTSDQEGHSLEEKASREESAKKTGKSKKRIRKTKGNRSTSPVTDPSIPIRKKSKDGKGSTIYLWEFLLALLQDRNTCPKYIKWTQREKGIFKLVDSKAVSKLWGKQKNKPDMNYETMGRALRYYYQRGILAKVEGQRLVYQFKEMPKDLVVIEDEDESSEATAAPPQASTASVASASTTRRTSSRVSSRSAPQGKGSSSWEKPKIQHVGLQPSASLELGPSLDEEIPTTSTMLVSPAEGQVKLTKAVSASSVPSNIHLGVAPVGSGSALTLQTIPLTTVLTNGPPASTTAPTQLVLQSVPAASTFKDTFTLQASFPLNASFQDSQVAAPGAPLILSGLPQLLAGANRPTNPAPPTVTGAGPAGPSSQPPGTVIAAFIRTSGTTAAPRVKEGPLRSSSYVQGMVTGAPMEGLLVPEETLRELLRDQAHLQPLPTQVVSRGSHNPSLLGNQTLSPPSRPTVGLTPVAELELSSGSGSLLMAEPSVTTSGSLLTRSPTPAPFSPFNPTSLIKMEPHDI
Sequence of ETV5 (P41161 whole entry): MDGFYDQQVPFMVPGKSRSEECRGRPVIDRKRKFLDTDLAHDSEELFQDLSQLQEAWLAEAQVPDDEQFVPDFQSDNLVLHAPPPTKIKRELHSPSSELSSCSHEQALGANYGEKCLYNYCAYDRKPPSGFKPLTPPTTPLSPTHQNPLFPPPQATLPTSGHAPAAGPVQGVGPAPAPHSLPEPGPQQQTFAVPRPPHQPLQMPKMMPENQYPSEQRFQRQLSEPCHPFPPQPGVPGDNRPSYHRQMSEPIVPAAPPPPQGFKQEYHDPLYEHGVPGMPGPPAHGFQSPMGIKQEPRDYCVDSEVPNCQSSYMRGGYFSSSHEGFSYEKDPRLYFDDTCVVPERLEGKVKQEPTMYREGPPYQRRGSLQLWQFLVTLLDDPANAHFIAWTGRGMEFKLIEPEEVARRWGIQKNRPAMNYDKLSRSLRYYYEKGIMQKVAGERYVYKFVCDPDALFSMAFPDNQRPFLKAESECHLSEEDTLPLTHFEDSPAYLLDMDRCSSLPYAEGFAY
Sequence of CRX (O43186 whole entry): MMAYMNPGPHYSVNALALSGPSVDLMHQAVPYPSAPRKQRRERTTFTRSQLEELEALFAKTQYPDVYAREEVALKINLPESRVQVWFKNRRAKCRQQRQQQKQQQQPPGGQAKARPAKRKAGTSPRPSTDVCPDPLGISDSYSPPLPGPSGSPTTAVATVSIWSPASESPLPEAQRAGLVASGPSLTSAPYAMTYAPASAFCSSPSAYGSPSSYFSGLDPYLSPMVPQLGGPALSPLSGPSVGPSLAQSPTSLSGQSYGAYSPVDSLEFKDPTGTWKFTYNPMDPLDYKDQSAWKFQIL
Sequence of ETV1 (P50549 whole entry): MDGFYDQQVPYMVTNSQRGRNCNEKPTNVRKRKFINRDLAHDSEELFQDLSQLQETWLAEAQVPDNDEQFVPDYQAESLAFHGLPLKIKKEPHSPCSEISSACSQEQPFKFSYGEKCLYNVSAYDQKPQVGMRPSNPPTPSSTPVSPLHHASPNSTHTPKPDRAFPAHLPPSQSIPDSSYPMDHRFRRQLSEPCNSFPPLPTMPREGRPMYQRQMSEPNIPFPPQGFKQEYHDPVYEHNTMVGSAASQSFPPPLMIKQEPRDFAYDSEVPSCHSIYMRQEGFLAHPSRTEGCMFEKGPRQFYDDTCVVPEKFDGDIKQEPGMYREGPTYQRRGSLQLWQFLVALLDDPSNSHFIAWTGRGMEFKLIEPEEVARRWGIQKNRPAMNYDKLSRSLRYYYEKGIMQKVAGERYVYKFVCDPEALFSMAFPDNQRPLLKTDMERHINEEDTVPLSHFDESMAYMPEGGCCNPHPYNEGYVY

On to TAATAA, for which the binding signal in [1] was 1.13 fold enrichment (6-mer frequency, TF over GST control); in [2] it was 1.22 fold enrichment (6-mer frequency, TF over GST control); in assay [3] it was 1.76 fold enrichment (6-mer frequency, TF over GST control); in [4], 1.17 fold enrichment (6-mer frequency, TF over GST control); in assay [5] it was 1.21 fold enrichment (6-mer frequency, TF over GST control); in assay [6] it was 1.06 fold enrichment (6-mer frequency, TF over GST control). For the same sequence, the binding signal in [7] is 1.17 fold enrichment (6-mer frequency, TF over GST control); in [8], 1.21 fold enrichment (6-mer frequency, TF over GST control); in assay [9] it was 2.43 fold enrichment (6-mer frequency, TF over GST control); in assay [10] it was 1.12 fold enrichment (6-mer frequency, TF over GST control); in [11], 1.28 fold enrichment (6-mer frequency, TF over GST control); in [12], 1.24 fold enrichment (6-mer frequency, TF over GST control). In addition, the binding signal is 1.21 fold enrichment (6-mer frequency, TF over GST control) in assay [13]; 1.19 fold enrichment (6-mer frequency, TF over GST control) in [14]; 1.14 fold enrichment (6-mer frequency, TF over GST control) in assay [15]; 1.15 fold enrichment (6-mer frequency, TF over GST control) in assay [16]; 1.11 fold enrichment (6-mer frequency, TF over GST control) in [17]; 1.17 fold enrichment (6-mer frequency, TF over GST control) in assay [18].
